Measurements as given in PubChem BioAssay AID504847 (National Center for Advancing Translational Sciences (NCATS), 2011).
Where “and” joins values, the source holds several entries; their conditions need not be identical. Equal entries are not always repeated. About 3,700 (0.93%) of roughly 400,000 compounds were called active. Inconclusive results (about 3%) are left out. Calls follow the shape of the dose curve; as a rule, active = well fitted inhibition curve with a large enough effect; inconclusive = small, poorly fitted or top-dose-only effect, or another doubt; inactive = no such curve, though single readings can be large or run the other way. The full list was thinned out, with actives kept by preference.

Each compound was assayed against Vitamin D3 receptor (Homo sapiens) (UniProt P11473) (assay: Inhibitors of the vitamin D receptor (VDR): qHTS). Settings: VDR-SRC2-3 peptide fluorescence polarization, 2 h; max response, negative = inhibition: active compounds read low.
In short: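 Fluorescence polarization assay of small-molecule disruption of VDR binding to coregulator peptide SRC2-3. Compounds and controls pin-transferred, then read after 2 h incubation at ambient room temperature.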
% is scaled to controls: 0 for no effect and ±100 for the full control effect; potency is read from the fitted curve at half-maximal effect.

Vitamin D3 receptor (Homo sapiens), sequence (P11473 whole entry, looked up): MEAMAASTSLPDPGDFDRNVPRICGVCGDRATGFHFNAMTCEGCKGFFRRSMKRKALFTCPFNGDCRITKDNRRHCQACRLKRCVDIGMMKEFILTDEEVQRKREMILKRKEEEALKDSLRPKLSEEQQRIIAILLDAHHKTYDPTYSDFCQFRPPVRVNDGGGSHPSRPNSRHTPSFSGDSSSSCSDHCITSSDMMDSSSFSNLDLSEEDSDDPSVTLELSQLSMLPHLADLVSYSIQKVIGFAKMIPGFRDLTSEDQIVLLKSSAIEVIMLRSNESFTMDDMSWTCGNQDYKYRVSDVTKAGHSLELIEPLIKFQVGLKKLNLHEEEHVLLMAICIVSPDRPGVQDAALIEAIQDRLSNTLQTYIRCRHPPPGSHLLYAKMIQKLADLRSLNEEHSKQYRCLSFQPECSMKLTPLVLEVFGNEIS

Structure (SMILES) | max response, negative = inhibition | Potency
Cc1cc(NC(=O)CSc2ncc(C(=O)Nc3ccc(Cl)cc3)c(=O)n2C)no1 | 4.19% (inactive) | –
COc1ccccc1-c1nc(N2CCN(C)CC2)c2ccccc2n1 | -9.82% (inactive) | –
Cc1cccc(CSc2nc3ccncc3n2CC(=O)N(C)C2CCCCC2)c1 | -0.866% (inactive) | –
CC(C)n1cnc2c(NCc3ccccc3)cc(OCC3CCN(C)CC3)cc21 | – | 50.1 µM (active)
O=C(c1cccnc1)N(Cc1ccccc1)C(=O)c1cccnc1 | -6.19% (inactive) | –
CCOC(=O)C1(CCOC)CCN(Cc2ccc(C(=O)OC)cc2)CC1 | 15.5% (inactive) | –
Nc1ccc2c(c1)C(=Cc1cccnc1)c1ccccc1-2 | -7.1% (inactive) | –
COc1cc(OC)c(NC(=O)Cc2ccc(-n3c(C)nc4cccnc43)cc2)cc1Cl | 1.5% (inactive) | –
Nc1scc[n+]1Cc1cccc2cccnc12 | 4.69% (inactive) | –
Oc1ccccc1N1CCN(c2ncnc3sc(-c4ccccc4)cc23)CC1 | – | 22.4 µM (active)
O=C(c1cccc(Cl)c1)N1CCN(CCc2ccncc2)CC1 | 9.31% (inactive) | –
Cc1ccc(C)c(NC(=O)CSC2=Nc3ccccc3N=C(c3ccc(F)cc3)C2)c1 | 4.3% (inactive) | –
CCOC(=O)c1cccc(NS(=O)(=O)c2cc(-c3cnc(C)o3)ccc2OC)c1 | 1.33% (inactive) | –
O=C(CSc1nc(-c2ccccc2)cs1)Nc1cccc([N+](=O)[O-])c1 | -15.3% (inactive) | –
O=C(O)CCCN1C(=O)c2ccccc2Sc2ncccc21 | 23.5% (inactive) | –
COc1cc(/C=C2/C(=O)NN(c3ccc(F)cc3)C2=O)cc([N+](=O)[O-])c1O | -24.2% (inactive) | –
COc1ccccc1CNc1ncnc2ccc(-c3ccc4c(c3)OCO4)cc12 | -6.36% (inactive) | –
COc1cccc(Cn2c(=O)c(-c3ccccc3)nc3cnc(OC)nc32)c1 | -7.36% (inactive) | –
O=C1/C(=C\c2ccc([N+](=O)[O-])cc2)CS(=O)(=O)C/C1=C/c1ccc([N+](=O)[O-])cc1 | – | 39.8 µM (active)
COc1ccc(CNC(=O)COCc2cc(-c3cccs3)on2)cc1OC | 16.9% (inactive) | –
CCOc1ccc(S(=O)(=O)Nc2ccc3oc4c(c3c2)CC(C)CC4)cc1 (centres undefined) | -17.2% (inactive) | –
CN(C)C(=O)N=NC(=O)N(C)C | – | 20 µM (active)
COc1ccc(Cl)cc1NC(=O)CSc1nc(=O)[nH]c2c1CCCC2 | -3.46% (inactive) | –

Structure (SMILES) | max response, negative = inhibition | Potency
COC(=O)c1nc(NC(=O)c2ccccc2)n[nH]1 | -20% (inactive) | –
CCC(Sc1nnc(-c2ccc(OC)cc2)c(-c2ccc(OC)cc2)n1)C(=O)NC1CCCCC1 (centres undefined) | 11.6% (inactive) | –
CC(=O)c1c(C)n(S(=O)(=O)c2ccc(Cl)cc2)c2ccc(NS(=O)(=O)c3ccc(Cl)cc3)cc12 | – | 79.4 µM (active)
CCN(CCCNC(=O)c1ccc(Sc2ccc(C)cc2)c(NC(C)=O)c1)c1cccc(C)c1 | 9.47% (inactive) | –
O=C(NC1CC(=O)N(c2ccc(Cl)cc2)C1)C1CCCC1 (centres undefined) | -5.32% (inactive) | –
O=C1C(Cl)=C(Oc2ccccc2)C(=O)c2ccccc21 | – | 7.08 µM (active)
Cc1cc(C)cc(-n2ccnc2SCC(=O)Nc2nc3ccccc3s2)c1 | -5.28% (inactive) | –
O=C(NNC(=O)c1ccccc1O)c1ccccc1O | 10.5% (inactive) | –
O=C(Nc1cc(C(=O)Nc2ccc(S(=O)(=O)O)cc2)cc(C(=O)Nc2ccc(S(=O)(=O)O)cc2)c1)Nc1cc(C(=O)Nc2ccc(S(=O)(=O)O)cc2)cc(C(=O)Nc2ccc(S(=O)(=O)O)cc2)c1 | 4.66% (inactive) | –
CCOc1ccc(N(Cc2ccccc2)C(=O)c2nc(S(C)(=O)=O)ncc2Cl)cc1 | – | 12.6 µM (active)
CC(C)(C)c1ccc(C(=O)N2CCC(c3nc(-c4ccc(S(=O)(=O)N5CCCC5)cc4)no3)CC2)cc1 | -2.01% (inactive) | –
Cc1ccccc1NC(=O)Cn1cc(C(=O)C2CC2)c2ccccc21 | 8.49% (inactive) | –
CCn1c(SC)nc(O)c(C(c2ccc(OC)c(O)c2)c2c(O)nc(SC)n(CC)c2=O)c1=O | – | 35.5 µM (active)
CCCCCCC1(C)NC(c2ccc3c(c2)OCO3)=CC(c2ccccc2O)N1 (centres undefined) | -18% (inactive) | –
CCC(C)NC(=O)Cn1c(=O)n(-c2ccc(Cl)cc2)c(=O)c2c3c(sc21)CCCC3 (centres undefined) | 7.47% (inactive) | –
Cc1c(C(=O)Nc2cccc(Cl)c2)oc2ccc(S(=O)(=O)N3CCOCC3)cc12 | -9.71% (inactive) | –
O=C(CCCn1c(=O)c2cccn2c2cccnc21)NCc1ccc(F)cc1 | 8.91% (inactive) | –
Cn1c(=O)c2c(ncn2CC(=O)Nc2cccc(C(F)(F)F)c2)n(C)c1=O | 2.35% (inactive) | –
Cc1ccc(C(=O)Nc2c(C(=O)NC(C)(C)C)oc3ccccc23)cc1 | 12.7% (inactive) | –
O=C1/C(=C\c2ccc(O)cc2)CCC1CNc1ccc(Cl)cc1 (centres undefined) | – | 79.4 µM (active)
COc1ccc(CCNC(=O)c2ccc3c(c2)nc(C)n3-c2ccc(Br)cc2)cc1OC | 12.9% (inactive) | –
COc1ccc(CCC(=O)c2c(O)cc(OC3OC(CO)C(O)C(O)C3O[C@@H]3OC(C)C(O)C(O)C3O)cc2O)cc1O (some centres undefined) | -4.57% (inactive) | –
O=C(/C=C/NNC(=O)c1cccc(Br)c1)c1ccccc1 | 0% (inactive) | –

Structure (SMILES) | max response, negative = inhibition | Potency
CN(c1ccccc1)S(=O)(=O)c1cc(C(=O)Nc2nc3ccccc3[nH]2)ccc1Cl | 22.7% (inactive) | –
CCn1c(CNC(=O)c2ccc(OC)c(OC)c2)nnc1SCC(=O)Nc1ccccc1 | 2.26% (inactive) | –
Cc1ccc(OCC(=O)Nc2ccc(OCc3cc(=O)n4c(C)csc4n3)cc2)cc1C | -8.2% (inactive) | –
COC(=O)c1cccc(NC(=O)c2cccc(N3C(=O)CCC3=O)c2)c1 | -2.51% (inactive) | –
CC1CCN(C(=S)c2cccc(O)c2)CC1 | -26.6% (inactive) | –
CC(=O)OC1=C(C(C)=O)N(Cc2ccccc2)S(=O)(=O)c2ccccc21 | 8.35% (inactive) | –
CCOC(=O)c1ccc(N2C(=O)c3n[nH]c(-c4ccco4)c3C2c2ccc(O)cc2)cc1 (centres undefined) | -8.24% (inactive) | –
COc1ccc(C2(C#N)CCC(C(=O)O)CC2)cc1OC1CCCC1 (centres undefined) | 5.35% (inactive) | –
Cc1ccccc1CCNC(=O)C1CCN(c2nc3ccccc3nc2C(F)(F)F)CC1 | 5.88% (inactive) | –
Cc1oc(-c2ccccc2)nc1Cn1c(SCc2cccc(C(F)(F)F)c2)nc2cccnc21 | 2.78% (inactive) | –
CN(Cc1ccco1)c1cc(-c2ccccc2C(F)(F)F)ncn1 | – | 39.8 µM (active)
COc1ccc(-c2nc(Cn3c(=O)cc(C)c4c(C)nn(-c5ccccc5)c43)c(C)o2)c(OC)c1 | 3.2% (inactive) | –
COc1ccc(CCNC(=O)c2ccc(CSCc3ccc(C)cc3)o2)cc1OC | 9.55% (inactive) | –
COc1ccc(Cn2ccn(Cc3cccc(OC)c3)c(=O)c2=O)cc1 | 6.97% (inactive) | –
COc1ccc(-c2cc(=O)oc3cc(OCC(=O)N[C@@H](Cc4c[nH]c5ccccc45)C(=O)O)ccc23)cc1 | -24.6% (inactive) | –
COc1ccc(OCc2n[nH]c(=S)n2N)cc1 | – | 35.5 µM (active)
Cc1ccc(-c2cc(-c3coc4ccccc4c3=O)c3c(n2)-c2cc(Cl)ccc2OC3)cc1 | 2.47% (inactive) | –
COC(=O)c1c(C)oc2ccc(N(C(=O)Oc3ccccc3)S(=O)(=O)c3ccccc3)cc12 | 2.55% (inactive) | –
CN1CCN2c3ccccc3Cc3ccccc3[C@@H]2C1 | -7.22% (inactive) | –
CCCCc1nnc(NC(=O)CSc2nc(C)cc(=O)[nH]2)s1 | -6.96% (inactive) | –
Cc1cccc(C)c1Nc1c(-c2ccccc2O)nc2ncccn12 | 11.5% (inactive) and -13.4% (inactive) | –
c1ccc2c(CNn3cnnc3)cccc2c1 | -17.7% (inactive) | –
CCOC(=O)N1CCN(C(c2cccnc2)c2ccc3cccnc3c2O)CC1 (centres undefined) | – | 39.8 µM (active)

Structure (SMILES) | max response, negative = inhibition | Potency
O=C(O)c1ccc(Nc2nc(-c3ccccc3)c3cc(Br)ccc3n2)cc1 | -8.21% (inactive) | –
C=CCNC(=O)c1ccc2nc(-c3ccco3)c(-c3ccco3)nc2c1 | -28.3% (inactive) | –
COc1ccc(NC(=O)c2ccco2)cc1NC(=O)COc1ccc(C)c(C)c1 | 5.81% (inactive) | –
Cc1cc(C(=O)NNS(=O)(=O)c2ccccc2C(F)(F)F)nn1C(C)(C)C | 3.25% (inactive) | –
O=C(CN1CCSc2ccccc21)N1CCN(c2ccccc2)CC1 | 16.3% (inactive) | –
CCC(C(=O)Nc1ccc(C(C)C)cc1)c1ccccc1 (centres undefined) | -16.3% (inactive) | –
Cc1cccc(C(=O)N2CCc3cc(CNC(=O)Cc4ccc(F)cc4)ccc32)c1 | 6.68% (inactive) | –
COc1ccc(-c2cc(C(=O)NC(C(=O)O)C(C)C)c(C)o2)cc1OC (centres undefined) | -0.859% (inactive) | –
COC(=O)c1cccc(-n2[nH]nnc2=S)c1 | – | 79.4 µM (active)
CCn1c(SCC(=O)Nc2sc(C)c(C)c2C#N)nnc1C1CC1 | 1.75% (inactive) | –
O=[N+]([O-])c1cccc2ncccc12 | – | 12.6 µM (active)
Cc1cccc(C=CC(=O)c2ccc(Cl)cc2)c1 | – | 20 µM (active)
CCOc1cc(-c2nnc(SCC(=O)NC3CCCCC3)nc2-c2ccc(OC)c(OCC)c2)ccc1OC | 15.8% (inactive) | –
O=C(Cn1nc(C(F)(F)F)c2c1CCCC2)Nc1ccc(Cl)cc1 | 4.81% (inactive) | –
COC(=O)c1ccc(-c2nc3cc(NC(C)=O)ccc3o2)cc1 | -22.5% (inactive) | –
COc1ccc(NC(=O)c2cc3cc(C)ccc3n2C)cc1 | 8.19% (inactive) | –
CCC(CC)c1nnc(NC(=O)C2CCN(C(=O)c3ccco3)CC2)s1 | – | 89.1 µM (active)
CCc1cc2c(cc3c(=O)n(CC(=O)NCCc4ccc(OC)c(OC)c4)ncn32)s1 | 14.2% (inactive) | –
COCCn1c(CCC(=O)Nc2cc(C)ccc2C)nc2cccnc21 | 7.95% (inactive) | –
COc1ccc(NC(=O)C2CCCN(S(=O)(=O)c3cccc4nonc34)C2)cc1Cl (centres undefined) | -11.1% (inactive) | –
